Assay results: PubChem BioAssay (NCI)
About 79,000 compounds went through this panel and 15% of them were active in at least one assay; those are over-represented in the sample as a whole. Cut-off read from the data, not from the text of the source: active = growth inhibition above about 70%; inactive = the rest.

What was measured:
[1] = NCI Yeast Anticancer Drug Screen. Data for the rad50 strain (AID 155);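 note: 0% = growth of vehicle-only cultures of the same strain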; settings: S. cerevisiae rad50 strain growth inhibition; at 50.0 µM; stronger effect = higher value
Summary of the method: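 Compounds were tested on a yeast strain with an engineered DNA damage repair alteration; the reported value is growth inhibition normalised to vehicle treatment.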

[2] = NCI Yeast Anticancer Drug Screen. Data for the mec2-1 strain (AID 157); settings: S. cerevisiae mec2-1 strain, at 50.0 µM, stronger effect = higher value
Summary of the method: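 Strain: mec2-1 (DNA repair/cell cycle alteration). Compound exposure, then growth measured; inhibition expressed relative to vehicle.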

[3] = NCI Yeast Anticancer Drug Screen. Data for the sgs1 mgt1 strain (AID 161);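 note: 0% = growth of cultures given vehicle only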; settings: S. cerevisiae sgs1 mgt1 strain, at 50.0 µM, stronger effect = higher value
Summary of the method: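 Read-out: growth inhibition vs vehicle controls. Cells: mutant yeast strain deficient in DNA damage repair.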

[4] = NCI Yeast Anticancer Drug Screen. Data for the cln2 rad14 strain (AID 165);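 note: 0% = growth equal to vehicle treated cultures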; settings: S. cerevisiae cln2 rad14 strain, at 50.0 µM, stronger effect = higher value
Summary of the method: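 Compounds are applied to the cln2 rad14 yeast strain, and growth is then compared with that of vehicle-treated cultures to give inhibition.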

[5] = NCI Yeast Anticancer Drug Screen. Data for the bub3 strain (AID 167); settings: S. cerevisiae bub3 mutant strain, at 50.0 µM, stronger effect = higher value
Summary of the method: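 Growth of a checkpoint-deficient yeast mutant is measured after compound exposure. Values represent inhibition relative to vehicle.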

[6] = NCI Yeast Anticancer Drug Screen. Data for the mlh1 rad18 strain (AID 175); settings: S. cerevisiae mlh1 rad18 strain growth inhibition; at 50.0 µM; stronger effect = higher value
Summary of the method: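 Read-out is yeast growth inhibition, calculated against vehicle-only controls. The compound was applied to a strain engineered with DNA damage repair alterations.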

Measured: growth inhibition

C=C1C(=O)OC2CC(C)C3(O)CCC(=O)C3(C)CC12 (stereo not given)
inactive: [1] -14.8% | [2] -24.9% | [3] -5.2% | [4] 4.45% | [5] -18.4% | [6] -33.5%

COc1ccc(C2c3cc4c(c(OC)c3CC3OCC(=O)C32)OCO4)cc1OC (stereo not given)
inactive: [1] 4.25% | [2] -15.7% | [3] 22.6% | [4] 13.1% | [6] -4.3%

N/N=C(\C(=O)Nc1ccc([N+](=O)[O-])cc1)C(C1=Nc2cc([N+](=O)[O-])ccc2NC1)[N+](=O)[O-] (stereo not given)
inactive: [1] 34.7% | [2] 11.7% | [3] 12.8% | [4] -41.5% | [6] 16.9%

COC(=O)C(Cc1nc2ccccc2[nH]c1=O)C(=O)C(=O)Nc1cc(C(F)(F)F)ccc1Cl (stereo not given)
inactive: [1] 5.3% | [2] -18.5% | [3] 19.4% | [4] 4.65% | [5] 2.4% | [6] 11.4%

C=CC(COC(=O)C(C)(C)OC(C)=O)c1ccc(OC(=O)C(C)C)c(OC)c1 (stereo not given)
inactive: [1] -12.3% | [2] -2.75% | [3] 20.4% | [4] -12.3% | [6] -76.1%

COC(=O)C1=CO[C@@H](OC2OC(CO)C(O)C(O)C2O)[C@H]2[C@@H](C)[C@@H](O)[C@@H](O)[C@@H]12 (stereo not given in full)
inactive: [1] -5.15% | [2] -10.1% | [3] -0.75% | [4] 2.4% | [5] -5.9% | [6] -57.7%

CCCCCCCCCCCCC/C=C/[C@H]1[C@@H](C(=O)OC)N1S(=O)c1ccc(C)cc1 (stereo not given in full)
inactive: [1] -15.1% | [2] -27.6% | [3] 1.25% | [4] -13.1% | [6] -43.5%

O=C1c2c(O)cc(O)cc2OC(c2ccc(O)c(O)c2)C1O (stereo not given)
inactive: [1] 9.55% | [2] -23.6% | [3] 11.2% | [4] -0.65% | [5] -9.05% | [6] -18.7%

CCOC(=O)COc1cc(-c2ccccc2)nc2cc(F)ccc12
inactive: [1] 10.5% | [2] 7.95% | [3] 0.25% | [4] -18.4% | [6] -25.9%

O=C1NC(N/N=C\C(O)C(O)C(O)C(O)CO)=N/C1=C\c1ccc(Cl)cc1 (stereo not given)
inactive: [1] 23.6% | [2] 30.6% | [3] 25.8% | [4] 26.9% | [5] 24.4% | [6] 17.6%

C=CCn1c2c(c3ccccc3c1=O)C(=O)c1ccccc1-2
inactive: [1] 43.9% | [2] -6.5% | [3] 1.7% | [4] 30.9% | [6] -49.9%

CC(C)=CC(O)C/C(C)=C/CC/C(C)=C/CCC1(C)C(CCCO)/C(=C(/C)C=O)CCC1(C)O (stereo not given)
inactive: [1] 18.9% | [2] 4.75% | [3] 10.2% | [4] 16.9% | [6] -52.9%

CSc1nc(Br)nc2ncn(C3CC(Oc4ccc(C)cc4)C(COc4ccc(C)cc4)O3)c12 (stereo not given)
inactive: [1] 16.7% | [2] 1.7% | [3] 12.4% | [4] 0.7% | [5] -3.15% | [6] -4.75%

CCC(c1ccc(N(C)C)cc1)C1NC(=S)NC1=O (stereo not given)
inactive: [1] -4.2% | [2] -27.8% | [3] -17.6% | [4] 0.85% | [6] -9.55%

C1CCCCNCCC1
inactive: [1] -22.8% | [2] -22.2% | [3] -56.5% | [4] -3.4% | [5] -26.7% | [6] -27.3%

C=C1C(=O)O[C@@H]2C[C@@]3(C)CC(=O)C=C(C)[C@@H]3C[C@H]12
inactive: [1] 12.6% | [2] -7.15% | [3] -7.2% | [4] 24.7% | [5] 15.8% | [6] -16.4%

C=C(C)C(=O)OC1CC2(C)OC(=CC2=O)C(C)CC2OC(=O)C(=C)C12 (stereo not given)
inactive: [1] 13.1% | [2] 18.1% | [3] 29% | [4] 25.2% | [5] 33.5% | [6] -34.6%

COc1cc(N(CCC#N)CCC#N)ccc1/C(N=Nc1ccc(Cl)cc1)=N/NC(=O)c1cc(Br)ccc1O
inactive: [1] 7.6% | [2] -7.45% | [3] -6.45% | [4] 7.2% | [5] 17.8% | [6] 52%
